# Measured values published in PubChem BioAssay AID504332 (National Center for Advancing Translational Sciences (NCATS), 2011).
# About 31,000 (8.9%) of roughly 350,000 compounds were called active. A call without a number means that no potency is given here. Roughly 15% stayed inconclusive and do not appear here. This excerpt belongs to a sample that is enriched for actives. A number with no mark means an inactive call. Calls follow the shape of the dose curve; as a rule, active = well fitted inhibition curve with a large enough effect; inconclusive = small, poorly fitted or top-dose-only effect; inactive = no such curve, though single readings can be large or run the other way.
# Biological target: Histone-lysine N-methyltransferase EHMT2 (Homo sapiens) (UniProt Q96KQ7)
# Assay: qHTS Assay for Inhibitors of Histone Lysine Methyltransferase G9a; also: nearly all actives have a fitted effect of over 75% in size
# Conditions: G9a H3K9 monomethylation, AlphaScreen, 2 h; series mostly up to 59 µM
# Method in brief: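 Quantitative HTS format: methyltransferase activity on a biotin-tagged H3K9 peptide is measured by AlphaScreen, using a rabbit anti-monomethyl-H3K9 antibody with streptavidin donor and anti-IgG acceptor beads. Final levels are 20 nM enzyme, 500 nM peptide, 20 uM SAM; 2 h RT.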
# Potency is read from the fitted curve at half-maximal effect.
# Sequence of Histone-lysine N-methyltransferase EHMT2 (Homo sapiens) (Q96KQ7 913-1193 limits assumed): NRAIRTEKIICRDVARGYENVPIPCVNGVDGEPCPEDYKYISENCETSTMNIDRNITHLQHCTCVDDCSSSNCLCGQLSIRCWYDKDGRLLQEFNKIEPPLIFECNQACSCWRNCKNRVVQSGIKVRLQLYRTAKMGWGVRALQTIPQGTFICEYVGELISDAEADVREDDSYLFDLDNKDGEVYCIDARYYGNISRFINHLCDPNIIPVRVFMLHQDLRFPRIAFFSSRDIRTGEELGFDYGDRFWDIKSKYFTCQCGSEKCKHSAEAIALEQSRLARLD
SMILES,Potency,"activity, negative = inhibition"
COc1ccc([C@H]2CC(=O)C=C(c3ccc(C)cc3)C2)cc1,–,-2.52% [at 0.501 µM]
CN(Cc1ccccc1)C(=O)CSc1nc2ccccc2[nH]1,inactive,–
O=C1NN(c2ccccc2)C(=O)/C1=C/c1ccc(-c2cccc(C(=O)O)c2)o1,39.8 µM (active),–
C/C(=N\NC(=S)NCc1ccccc1)c1ccc(Cl)cc1,inactive,–
O=C(CSCc1cnn(-c2ccccc2)c1-n1cccc1)NCc1ccccc1Br,inactive,–
CC(C)CC(NS(=O)(=O)c1ccc2c(c1)oc(=O)n2C)C(=O)NCc1ccccc1Cl (configuration not stated),inactive,–
Cc1ccc(S(=O)(=O)N(CCCN(C)C)Cc2ccc3c(c2)OCO3)cc1,inactive,–
COc1ccc2nc(N3CCN(C(=O)c4ccc([N+](=O)[O-])o4)CC3)sc2c1,inactive,–
COc1ccccc1CNS(=O)(=O)c1cc(C(=O)NCc2ccccn2)c(Cl)cc1Cl,inactive,–
CC1=C/C(=N\OS(=O)(=O)c2ccccc2)C=CC1=O,2.51 µM (active),–
COc1cccc(NS(=O)(=O)c2ccc(-c3coc(C)n3)cc2)c1,inactive,–
CN(C)C(=O)c1ccc(NC(=O)COC(=O)c2cc3c(s2)CCCCC3)cc1,3.55 µM (active),–
Cc1cc(C)c(NC(=O)CN2C(=O)c3cccnc3Oc3ccc(Cl)cc32)c(C)c1,inactive,–
Cc1nnc(N2CCCC(C(=O)NCCN(C)C)C2)c2nn(-c3ccccc3)c(C)c12 (configuration not stated),inactive,–
O=C(Cn1nc(Cc2cccnc2)c2ccccc2c1=O)N1CCN(c2ccccc2F)CC1,inactive,–
O=C(Cc1ccc(S(=O)(=O)N2CCOCC2)s1)N1CCN(c2ccc(C(F)(F)F)cc2[N+](=O)[O-])CC1,–,5.52% [at 0.501 µM]
COC(=O)c1ccc(NCC(=O)N2CCCCCC2)cc1,inactive,–
Cc1noc(C)c1COc1ccccc1C(=O)N(C)CC(=O)Nc1cccc(F)c1,inactive,–
NC(=O)C1CCN(C2OC(=O)c3ccccc32)CC1 (configuration not stated),–,-5.82% [at 102 µM]
CCCC(=O)Nc1nnc(-c2ccccc2)o1,39.8 µM (active),–
CCC(=O)Nc1ccc(-c2ccc(N3CCCCC3)nn2)cc1,inactive,–
Cc1ccc(NS(=O)(=O)c2ccc(C)c(NC(=O)COc3ccc4ccccc4c3)c2)c(C)c1,35.5 µM (active),–
CN1CCN(c2oc(-c3ccc(COc4ccc(Cl)cc4)o3)nc2C#N)CC1,11.2 µM (active),–
CCN(CC(=O)Nc1c(F)cccc1F)C(=O)C1CCC1,inactive,–

SMILES,Potency,"activity, negative = inhibition"
Cn1nnnc1SCC(=O)NNC(=O)c1ccc(Br)cc1,–,1.14% [at 102 µM]
CC1CC2C3CCC4=CC(=O)C=C[C@]4(C)[C@@]3(F)[C@@H](O)C[C@]2(C)[C@@]1(O)C(=O)CO (some centres not stated),inactive,–
CC1CCc2sc(C(=O)NCC(c3ccco3)N3CCCCC3)cc2C1 (configuration not stated),inactive,–
CCOC(=O)C(Sc1ncc(C#N)c(N)n1)C(C)C (configuration not stated),39.8 µM (active),–
COc1ccc(CN2CCCCC2C)cc1OC (configuration not stated),inactive,–
Cn1c(=O)n(C)c2cc(S(=O)(=O)Nc3ccc(F)cc3)ccc21,inactive,–
COc1ccc2nc(SCc3ccccc3)nc(C)c2c1,inactive,–
CCCC(=O)Nc1cc(C(=O)NCc2ccc(OC)cc2)ccc1S(=O)(=O)c1ccc(Cl)cc1,inactive,–
COc1cc(-c2nnn(CC(=O)NCc3ccccc3)n2)cc(OC)c1OC,inactive,–
CCc1ccc(CN(Cc2ccco2)C(=O)c2ccccc2Cl)cc1,inactive,–
CN1/C(=C\C(=O)c2cccnc2Cl)C(C)(C)c2ccccc21,inactive,–
CC(C)c1ccc(/C=C/C(=O)NCCCN2CCOCC2)cc1,inactive,–
CCN1C(=O)c2ccccc2Sc2ccc(NC(=O)Cc3ccc(OC)cc3)cc21,inactive,–
O=C(CN1CCN(c2ccc(O)cc2)CC1)Nc1ccc(-c2ccccc2)cc1,11.2 µM (active),–
c1nnc2c3c4c(sc3ncn12)CCC4,inactive,–
CC(Oc1ccc2ccccc2c1)C(=O)NNC(=S)NC(=O)c1ccco1 (configuration not stated),20 µM (active),–
COc1cccc(NC(C)=[N+](C)CCNS(=O)(=O)c2ccc(Cl)cc2)c1,15.8 µM (active),–
COC(=O)c1ccccc1NC(=O)C(Cc1ccccc1)N1Cc2ccccc2C1=O (configuration not stated),inactive,–
COc1ccc(NC(=O)CSc2nc(N)c(-c3ccccc3)c(=O)[nH]2)cc1,inactive,–
Cc1cccc(N2CCN(C3=C(c4ccccc4)C(=O)c4ccccc43)CC2)c1C,3.55 µM (active),–
CCCc1nn2c(=O)cc(COC(=O)c3ccc(NC(=O)COc4ccc(F)cc4)cc3)nc2s1,inactive,–
Cc1cc(C)c2sc(NC(=O)c3ccc(S(=O)(=O)N4CCCC4)cc3)nc2c1,inactive,–
CCC1S/C(=N/N=C/c2ccco2)NC1=O (configuration not stated),inactive,–
